A short description of assay [1]: NCI Yeast Anticancer Drug Screen. Data for the rad50 strain (AID 155).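 Note: 0% = growth of vehicle-only cultures of the same strain.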 The conditions noted are these: S. cerevisiae rad50 strain growth inhibition, hits give high values. Summed up: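 Vehicle-treated cultures provide the reference for the growth inhibition reported for compound-exposed, repair-deficient yeast.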
Assay [2] in a line: NCI Yeast Anticancer Drug Screen. Data for the mec2-1 strain (AID 157). Particulars: S. cerevisiae mec2-1 strain, hits give high values. An outline of the steps:
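Yeast mec2-1 mutant treated with compound. Readout: growth inhibition vs vehicle controls.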

The nature of assay [3]: NCI Yeast Anticancer Drug Screen. Data for the sgs1 mgt1 strain (AID 161).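 Note: 0% = growth of cultures given vehicle only.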 The conditions noted are these: S. cerevisiae sgs1 mgt1 strain, hits give high values. An outline of the steps:
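Genetically altered yeast, compound exposure, growth inhibition relative to vehicle.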

Assay [4] can be described thus: NCI Yeast Anticancer Drug Screen. Data for the cln2 rad14 strain (AID 165).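 Note: 0% = growth equal to vehicle treated cultures.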 The conditions noted are these: S. cerevisiae cln2 rad14 strain, hits give high values. An outline of the steps:
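cln2 rad14 yeast strain; compound exposure; growth inhibition read vs vehicle controls.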

A short description of assay [5]: NCI Yeast Anticancer Drug Screen. Data for the bub3 strain (AID 167). Particulars: S. cerevisiae bub3 mutant strain, hits give high values. An outline of the steps:
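Mutant yeast screening strain plus compound; vehicle-treated cultures serve as the 0% inhibition reference.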

Assay [6] is described as follows: NCI Yeast Anticancer Drug Screen. Data for the mlh1 rad18 strain (AID 175). The conditions noted are these: S. cerevisiae mlh1 rad18 strain growth inhibition, hits give high values. An outline of the steps: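 Yeast w/ defined DNA-repair lesions; compound exposure; growth vs vehicle controls → % inhibition.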
The mark [7] stands for this setting: at 5.0 µM (retest, dose inferred, filed as 0.5).
The mark [8] stands for this setting: at 50.0 µM (retest, dose inferred, filed as 5.0).

About 79,000 compounds went through this panel and 15% of them were active in at least one assay; those are over-represented in the sample as a whole. A number with no mark means an inactive call. Calls of active or inactive are those of the source. Cut-off read from the data, not from the text of the source: active = growth inhibition above about 70%; inactive = the rest. *1 amine or outer side, *2 acyl side, *3 side chain or, on linkers, in order; H or OH if unused. Where a SMILES comes first, the peptide text is derived from it. [ ]: non-standard residue; d: D form. The star is where a group is joined. X5 = CCC(=O)CC1CC(C)CC(C(=O)[*:2])N1[*:1]; X4 = CCCCCCCCC(C)C(=O)*; Aib = CC(C)(N)C(=O)O; X6 = CC(CN(C)CCO)N*

In the case of `O=S(=O)(O)c1cnccn1`, the growth inhibition is 0% in assay [1] (setting [7]); -4% in assay [1] (setting [8]); 91.3% (active) in assay [1] (at 50.0 µM); -2% in assay [2] (setting [7]); -3% in assay [2] (setting [8]); 98.3% (active) in assay [2] (at 50.0 µM). Besides, the growth inhibition in assay [3] (setting [7]) is -4%; in assay [3] (setting [8]) it was -3%; in assay [3] (at 50.0 µM), 87.8% (active); in assay [4] (setting [7]), 0%; in assay [4] (setting [8]), 3%; in assay [4] (at 50.0 µM), 80.8% (active). Moreover, the growth inhibition is 2% in assay [5] (setting [7]); 6% in assay [5] (setting [8]); 96.9% (active) in assay [5] (at 50.0 µM); 1% in assay [6] (setting [7]); -2% in assay [6] (setting [8]); 80.9% (active) in assay [6] (at 50.0 µM).

Take `Cc1cc(Br)c2nsnc2c1[N+](=O)[O-]`: the growth inhibition in assay [1] (setting [7]) is 33%; in assay [1] (setting [8]), 94% (active); in assay [1] (at 50.0 µM), 54.4%; in assay [2] (setting [7]), 43%; in assay [2] (setting [8]), 97% (active); in assay [2] (at 50.0 µM), 78.5% (active). In addition, the growth inhibition in assay [3] (setting [7]) is 30%; in assay [3] (setting [8]), 85% (active); in assay [3] (at 50.0 µM) it was 80.8% (active); in assay [4] (setting [7]) it was 32%; in assay [4] (setting [8]) it was 88% (active); in assay [4] (at 50.0 µM), 71.2% (active). Further, the growth inhibition is 20% in assay [5] (setting [7]); 87% (active) in assay [5] (setting [8]); 68.7% in assay [5] (at 50.0 µM); 37% in assay [6] (setting [7]); 95% (active) in assay [6] (setting [8]); 77.9% (active) in assay [6] (at 50.0 µM).

Turning to `CC12CCC(O)CC1=CCC1C2CCC2(C)C3=NN=CC3CC12` (stereo unspecified), the growth inhibition in assay [1] (setting [7]) was 38%; in assay [1] (setting [8]), 99% (active); in assay [1] (at 50.0 µM) it was 96.6% (active); in assay [2] (setting [7]), 16%; in assay [2] (setting [8]), 100% (active); in assay [2] (at 50.0 µM) it was 99.4% (active). Moreover, the growth inhibition was 35% in assay [3] (setting [7]); 100% (active) in assay [3] (setting [8]); 98.5% (active) in assay [3] (at 50.0 µM); 7% in assay [4] (setting [7]); 100% (active) in assay [4] (setting [8]); 99.2% (active) in assay [4] (at 50.0 µM). In addition, the growth inhibition is 31% in assay [5] (setting [7]); 100% (active) in assay [5] (setting [8]); 99.3% (active) in assay [5] (at 50.0 µM); 50% in assay [6] (setting [7]); 100% (active) in assay [6] (setting [8]); 99.5% (active) in assay [6] (at 50.0 µM).

Regarding `NC1=C(Br)C(=O)c2ncccc2C1=O`, the growth inhibition in assay [1] (setting [7]) is 56%; in assay [1] (setting [8]) it was 94% (active); in assay [1] (at 50.0 µM), 87.7% (active); in assay [2] (setting [7]) it was 19%; in assay [2] (setting [8]), 86% (active); in assay [2] (at 50.0 µM) it was 91.5% (active). For the same compound, the growth inhibition in assay [3] (setting [7]) is 34%; in assay [3] (setting [8]) it was 93% (active); in assay [3] (at 50.0 µM), 91.5% (active); in assay [4] (setting [7]), 18%; in assay [4] (setting [8]), 90% (active); in assay [4] (at 50.0 µM) it was 90% (active). Further, the growth inhibition is 9% in assay [5] (setting [7]); 83% (active) in assay [5] (setting [8]); 90.3% (active) in assay [5] (at 50.0 µM); 50% in assay [6] (setting [7]); 95% (active) in assay [6] (setting [8]).

Turning to `O=C(c1ccc(O)c(Br)c1)c1ccc(O)c(Br)c1`, the growth inhibition was 43% in assay [1] (setting [7]); 99% (active) in assay [1] (setting [8]); 28.7% in assay [1] (at 50.0 µM); 76% (active) in assay [2] (setting [7]); 99% (active) in assay [2] (setting [8]); 76% (active) in assay [2] (at 50.0 µM). In addition, the growth inhibition in assay [3] (setting [7]) was 44%; in assay [3] (setting [8]), 99% (active); in assay [3] (at 50.0 µM), 64.4%; in assay [4] (setting [7]) it was 83% (active); in assay [4] (setting [8]), 99% (active); in assay [4] (at 50.0 µM), 43.5%. The growth inhibition was 83% (active) in assay [5] (setting [7]); 99% (active) in assay [5] (setting [8]); 82.7% (active) in assay [5] (at 50.0 µM); 76% (active) in assay [6] (setting [7]); 99% (active) in assay [6] (setting [8]); 88% (active) in assay [6] (at 50.0 µM).

In the case of `CCCCCCCCC(C)C(=O)N1CCCC1C(=O)N1C(CC(=O)CC)CC(C)CC1C(=O)NC(C)C(=O)NC(C)(C)C(=O)NC(C)(C)C(=O)NC(C(=O)NC(C)C(=O)NC(C)(C)C(=O)NC(C)(C)C(=O)NC(C)CN(C)CCO)C(C)CC` (stereo unspecified) (X4-P[X5]A[Aib][Aib]IA[Aib][Aib]-X6; configuration not given here), the growth inhibition is 98% (active) in assay [1] (setting [7]); 100% (active) in assay [1] (setting [8]); 91.6% (active) in assay [1] (at 50.0 µM); 99% (active) in assay [2] (setting [7]); 100% (active) in assay [2] (setting [8]); 93.5% (active) in assay [2] (at 50.0 µM). The growth inhibition in assay [3] (setting [7]) is 99% (active); in assay [3] (setting [8]), 100% (active); in assay [3] (at 50.0 µM) it was 92.8% (active); in assay [4] (setting [7]), 99% (active); in assay [4] (setting [8]) it was 99% (active); in assay [4] (at 50.0 µM), 90.9% (active). Moreover, the growth inhibition in assay [5] (setting [7]) was 99% (active); in assay [5] (setting [8]) it was 99% (active); in assay [5] (at 50.0 µM) it was 92.4% (active); in assay [6] (setting [7]), 99% (active); in assay [6] (setting [8]), 99% (active); in assay [6] (at 50.0 µM), 89.7% (active).

Take `CC1(C=O)CCC23COC4(CCC5C6(C)CCC(OC7OCC(OC8OC(CO)C(O)C(OC9OC(CO)C(O)C(O)C9O)C8OC8OCC(O)C(O)C8O)C(O)C7OC7OC(CO)C(O)C(O)C7O)C(C)(C)C6CCC5(C)C4(C)CC2O)C3C1` (stereo unspecified): the growth inhibition in assay [1] (setting [7]) was 22%; in assay [1] (setting [8]), 93% (active); in assay [1] (at 50.0 µM), 66.8%; in assay [2] (setting [7]), 14%; in assay [2] (setting [8]), 96% (active); in assay [2] (at 50.0 µM), 85.2% (active). Further, the growth inhibition was 9% in assay [3] (setting [7]); 96% (active) in assay [3] (setting [8]); 88.2% (active) in assay [3] (at 50.0 µM); 18% in assay [4] (setting [7]); 94% (active) in assay [4] (setting [8]); 86.2% (active) in assay [4] (at 50.0 µM). For the same compound, the growth inhibition was 16% in assay [5] (setting [7]); 97% (active) in assay [5] (setting [8]); 87.1% (active) in assay [5] (at 50.0 µM); 22% in assay [6] (setting [7]); 98% (active) in assay [6] (setting [8]); 82.3% (active) in assay [6] (at 50.0 µM).

Take `Fc1cccc(F)c1C1SCc2nc3cc4ccccc4cc3n21` (stereo unspecified): the growth inhibition was 35% in assay [1] (setting [7]); 83% (active) in assay [1] (setting [8]); 23.1% in assay [1] (at 50.0 µM); 24% in assay [2] (setting [7]); 66% in assay [2] (setting [8]); 56.3% in assay [2] (at 50.0 µM). The growth inhibition in assay [3] (setting [7]) is 23%; in assay [3] (setting [8]), 47%; in assay [3] (at 50.0 µM) it was 78.5% (active); in assay [4] (setting [7]), 27%; in assay [4] (setting [8]), 31%; in assay [4] (at 50.0 µM) it was 80.1% (active). The growth inhibition in assay [5] (setting [7]) is 30%; in assay [5] (setting [8]), 75% (active); in assay [5] (at 50.0 µM), 80.2% (active); in assay [6] (setting [7]), 28%; in assay [6] (setting [8]), 75% (active); in assay [6] (at 50.0 µM), 42.5%.

For `CCN(CC)c1ccc(/C=C\C(=O)c2ccc(NC(C)=O)cc2)cc1`, the growth inhibition is -22% in assay [1] (setting [7]); -8% in assay [1] (setting [8]); 22.8% in assay [1] (at 50.0 µM); -14% in assay [2] (setting [7]); -21% in assay [2] (setting [8]); 55.4% in assay [2] (at 50.0 µM). Besides, the growth inhibition in assay [3] (setting [7]) is -13%; in assay [3] (setting [8]), -2%; in assay [3] (at 50.0 µM), 52%; in assay [4] (setting [7]) it was -11%; in assay [4] (setting [8]) it was -10%; in assay [4] (at 50.0 µM), 28.6%. For the same compound, the growth inhibition in assay [5] (setting [7]) was -12%; in assay [5] (setting [8]) it was -4%; in assay [5] (at 50.0 µM) it was 76.8% (active); in assay [6] (setting [7]), -21%; in assay [6] (setting [8]) it was -9%; in assay [6] (at 50.0 µM) it was 52%.
